PubChem BioAssay AID1159580 (chemical genetic matrix, 2015)
Screen size: about 5,500 compounds; about 2,000 (36%) were called active. Inconclusive results (about 18%) are left out. Cut-off read from the data, not from the text of the source: active = normalized growth mostly below about 0.91 (no sharp cut-off); inconclusive = no clear call, values can overlap the other calls; inactive = mostly above about 0.92. Some of the results follow.

Assay: chemical genetic growth profiling, strain panel (AID 1159580);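 note: tested at 20 µM; growth read once vehicle control cultures reached saturation at 30 °C; 1 = growth at the plate median or of vehicle wells; lower values mean less growth of the strain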
Conditions: growth OD
[1] = S. cerevisiae deletion strains, locus YHR030C, strain SLT2, stronger effect = lower value
[2] = S. cerevisiae deletion strains, locus YHR079C, strain IRE1, stronger effect = lower value
[3] = S. cerevisiae deletion strains, locus YJL095W, strain BCK1, stronger effect = lower value
[4] = S. cerevisiae deletion strains, locus YJR066W, strain TOR1, stronger effect = lower value
[5] = S. cerevisiae deletion strains, locus YLR113W, strain HOG1, stronger effect = lower value
[6] = S. cerevisiae deletion strains, locus YNL183C, strain NPR1, stronger effect = lower value
[7] = S. cerevisiae deletion strains, locus YOR231W, strain MKK1, stronger effect = lower value
[8] = S. cerevisiae deletion strains, locus YPL256C, strain CLN2, stronger effect = lower value

Measured: normalized growth

CC(C)=CCC/C(C)=C/CC/C(C)=C/CO
active: [1] 0.416 | [2] 0.506 | [3] 0.609 | [4] 0.804 | [5] 0.35 | [6] 0.732 | [7] 0.407 | [8] 0.388

CC(C)=CCC/C(C)=C/CC/C(C)=C/CC/C(C)=C/CO
inactive: [1] 1.06 | [2] 1.05 | [3] 1.04 | [4] 0.944 | [5] 0.975 | [6] 0.932 | [7] 0.998 | [8] 1.08

C=C[C@](C)(O)CCC=C(C)C
inactive: S. cerevisiae deletion strains, locus YBR021W, strain FUR4, stronger effect = lower value 1.01 | S. cerevisiae deletion strains, locus YBR229C, strain ROT2, stronger effect = lower value 1 | S. cerevisiae deletion strains, locus YCL029C, strain bik1, stronger effect = lower value 1.02 | S. cerevisiae deletion strains, locus YDL035C, strain GPR1, stronger effect = lower value 1.04 | S. cerevisiae deletion strains, locus YDL074C, strain BRE1, stronger effect = lower value 1.06 | S. cerevisiae deletion strains, locus YDL101C, strain DUN1, stronger effect = lower value 1.01 | S. cerevisiae deletion strains, locus YDL134C, strain PPH21, stronger effect = lower value 1 | S. cerevisiae deletion strains, locus YDL185W, strain tfp1, stronger effect = lower value 1.02 | S. cerevisiae deletion strains, locus YDL192W, strain arf1, stronger effect = lower value 1.01 | S. cerevisiae deletion strains, locus YDR101C, strain arx1, stronger effect = lower value 1.04 | S. cerevisiae deletion strains, locus YDR162C, strain NBP2, stronger effect = lower value 1 | S. cerevisiae deletion strains, locus YDR318W, strain mcm21, stronger effect = lower value 0.986 | S. cerevisiae deletion strains, locus YDR388W, stronger effect = lower value 1.01 | S. cerevisiae deletion strains, locus YDR502C, strain sam2, stronger effect = lower value 0.999 | S. cerevisiae deletion strains, locus YEL061C, strain CIN8, stronger effect = lower value 1 | S. cerevisiae deletion strains, locus YER110C, stronger effect = lower value 1.01 | S. cerevisiae deletion strains, locus YER155C, strain BEM2, stronger effect = lower value 1.01 | S. cerevisiae deletion strains, locus YER167W, strain BCK2, stronger effect = lower value 1.01 | S. cerevisiae deletion strains, locus YGL078C, strain dbp3, stronger effect = lower value 1.02 | S. cerevisiae deletion strains, locus YGL086W, strain mad1, stronger effect = lower value 1.05 | S. cerevisiae deletion strains, locus YGL248W, strain PDE1, stronger effect = lower value 0.995 | S. cerevisiae deletion strains, locus YGR135W, strain pre9, stronger effect = lower value 1.01 | S. cerevisiae deletion strains, locus YGR252W, strain gcn5, stronger effect = lower value 0.977 | [1] 1.01 | S. cerevisiae deletion strains, locus YHR079C, strain IRE1 (second series), stronger effect = lower value 1.01 | S. cerevisiae deletion strains, locus YHR094C, strain hxt1, stronger effect = lower value 1.01 | S. cerevisiae deletion strains, locus YHR129C, strain ARP1, stronger effect = lower value 1.02 | S. cerevisiae deletion strains, locus YHR200W, strain rpn10, stronger effect = lower value 1.01 | S. cerevisiae deletion strains, locus YIL066C, strain RNR3, stronger effect = lower value 1.01 | S. cerevisiae deletion strains, locus YIL073C, strain SPO22, stronger effect = lower value 1.03 | S. cerevisiae deletion strains, locus YIL125W, strain kgd1, stronger effect = lower value 1.02 | S. cerevisiae deletion strains, locus YIR030C, strain dcg1, stronger effect = lower value 0.998 | [3] 0.988 | S. cerevisiae deletion strains, locus YJL134W, strain LCB3, stronger effect = lower value 0.999 | S. cerevisiae deletion strains, locus YJL168C, strain set2, stronger effect = lower value 1.01 | S. cerevisiae deletion strains, locus YJL187C, strain SWE1 (second series), stronger effect = lower value 1 | S. cerevisiae deletion strains, locus YJR043C, strain POL32, stronger effect = lower value 1.04 | S. cerevisiae deletion strains, locus YJR075W, strain HOC1, stronger effect = lower value 1 | S. cerevisiae deletion strains, locus YKL009W, strain mrt4, stronger effect = lower value 1.05 | S. cerevisiae deletion strains, locus YKL068W, stronger effect = lower value 1 | S. cerevisiae deletion strains, locus YKL085W, strain MDH1 (second series), stronger effect = lower value 0.995 | S. cerevisiae deletion strains, locus YKL085W, strain MDH1, stronger effect = lower value 0.995 | S. cerevisiae deletion strains, locus YKL190W, strain CNB1, stronger effect = lower value 1 | S. cerevisiae deletion strains, locus YKR001C, strain vps1, stronger effect = lower value 1.06 | S. cerevisiae deletion strains, locus YLR039C, strain RIC1, stronger effect = lower value 1.03 | S. cerevisiae deletion strains, locus YLR058C, strain SHM2, stronger effect = lower value 0.997 | S. cerevisiae deletion strains, locus YLR102C, strain apc9, stronger effect = lower value 1.01 | S. cerevisiae deletion strains, locus YLR262C, strain YPT6, stronger effect = lower value 1.01 | S. cerevisiae deletion strains, locus YLR268W, strain sec22, stronger effect = lower value 1.06 | S. cerevisiae deletion strains, locus YLR330W, strain CHS5, stronger effect = lower value 1.02 | S. cerevisiae deletion strains, locus YLR342W, strain FKS1 (second series), stronger effect = lower value 1.05 | S. cerevisiae deletion strains, locus YLR371W, strain rom2, stronger effect = lower value 1.02 | S. cerevisiae deletion strains, locus YLR418C, strain cdc73, stronger effect = lower value 0.984 | S. cerevisiae deletion strains, locus YML016C, strain PPZ1, stronger effect = lower value 1.01 | S. cerevisiae deletion strains, locus YML032C, strain rad52, stronger effect = lower value 0.973 | S. cerevisiae deletion strains, locus YML124C, strain tub3, stronger effect = lower value 0.999 | S. cerevisiae deletion strains, locus YMR078C, strain ctf18, stronger effect = lower value 1.01 | S. cerevisiae deletion strains, locus YMR223W, strain ubp8, stronger effect = lower value 0.994 | S. cerevisiae deletion strains, locus YMR307W, strain GAS1, stronger effect = lower value 1.03 | S. cerevisiae deletion strains, locus YNL067W, strain RPL9B, stronger effect = lower value 1.01 | S. cerevisiae deletion strains, locus YNL233W, strain BNI4, stronger effect = lower value 1 | S. cerevisiae deletion strains, locus YNL250W, strain rad50, stronger effect = lower value 1.02 | S. cerevisiae deletion strains, locus YNL271C, strain bni1, stronger effect = lower value 1.01 | S. cerevisiae deletion strains, locus YNL298W, strain CLA4, stronger effect = lower value 1.02 | S. cerevisiae deletion strains, locus YNL307C, strain MCK1, stronger effect = lower value 1.03 | S. cerevisiae deletion strains, locus YNL322C, strain KRE1, stronger effect = lower value 1 | S. cerevisiae deletion strains, locus YNR052C, strain pop2, stronger effect = lower value 0.997 | S. cerevisiae deletion strains, locus YOL006C, strain TOP1, stronger effect = lower value 1.1 | S. cerevisiae deletion strains, locus YOL012C, strain htz1 1.44 | S. cerevisiae deletion strains, locus YOL147C, strain pex11, stronger effect = lower value 1 | S. cerevisiae deletion strains, locus YOR061W, strain CKA2, stronger effect = lower value 1 | S. cerevisiae deletion strains, locus YOR069W, strain VPS5, stronger effect = lower value 1.01 | S. cerevisiae deletion strains, locus YOR136W, strain idh2, stronger effect = lower value 1.01 | S. cerevisiae deletion strains, locus YOR144C, strain elg1, stronger effect = lower value 1.01 | S. cerevisiae deletion strains, locus YOR184W, strain ser1, stronger effect = lower value 1.05 | S. cerevisiae deletion strains, locus YOR316C, strain cot1, stronger effect = lower value 1.01 | S. cerevisiae deletion strains, locus YPL241C, strain CIN2, stronger effect = lower value 0.998 | S. cerevisiae deletion strains, locus YPR119W, strain clb2, stronger effect = lower value 1 | S. cerevisiae deletion strains, locus YPR141C, strain kar3, stronger effect = lower value 1 | S. cerevisiae deletion strains, locus YPR163C, strain tif3, stronger effect = lower value 1 | S. cerevisiae deletion strains, locus YPR167C, strain met16, stronger effect = lower value 0.999 | S. cerevisiae deletion strains, strain wtn01, stronger effect = lower value 1.07 | S. cerevisiae strains, strain wild type, stronger effect = lower value 1.01
